# Where a name gives a salt, the structure may show the parent alone.
# How the values were obtained:
# Conditions in all cases: treatment time: 24 h
# A549-ACTB-RAB5A [1] = assay: lowest phenotypically active concentration; higher = less potent
# Outline: (§1)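 Each of fifteen gene-edited A549, HepG2 and WPMY1 reporter lines, marked with BFP for segmentation and GFP and RFP/FusionRed, was treated in four wells at 0.3, 1, 3 or 9 µM for 24 h prior to live imaging. Normalisation of per-well live-cell features used solvent control wells. Deviation needed ≥3 of 4 wells beyond the 95th percentile of control Euclidean distances, and reproducibility needed a median replicate Pearson correlation above the 95th percentile of non-replicates. Both were required for phenotypic activity.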
# A549-CANX-COX4 [2] = assay: as above
# Outline: as §1
# A549-GM130-SQSTM1 [3] = assay: as above
# Outline: as §1
# A549-TP53BP1-CLTA [4] = assay: as above
# Outline: as §1
# A549-TUBA1B-RELA [5] = assay: as above
# Outline: as §1
# A549-ACTB-RAB5A [6] = assay: phenotypically active (imaging signature differs from DMSO and reproducible) at any of 0.3-9 uM (binary (1 = active, 0 = inactive)); higher = active
# Outline: as §1
# A549-CANX-COX4 [7] = assay: as above
# Outline: as §1
# A549-GM130-SQSTM1 [8] = assay: as above
# Outline: as §1
# A549-TP53BP1-CLTA [9] = assay: as above
# Outline: as §1
# A549-TUBA1B-RELA [10] = assay: as above
# Outline: as §1
# HepG2-ACTB-RAB5A = assay: as above
# Outline: as §1
# HepG2-CANX-COX4 = assay: as above
# Outline: as §1
# HepG2-GM130-SQSTM1 = assay: as above
# Outline: as §1
# HepG2-TP53BP1-CLTA = assay: as above
# Outline: as §1
# HepG2-TUBA1B-RELA = assay: as above
# Outline: as §1
# WPMY1-ACTB-RAB5A = assay: as above
# Outline: as §1
# WPMY1-CANX-COX4 = assay: as above
# Outline: as §1
# WPMY1-GM130-SQSTM1 = assay: as above
# Outline: as §1
# WPMY1-TP53BP1-CLTA = assay: as above
# Outline: as §1
# WPMY1-TUBA1B-RELA = assay: as above
# Outline: as §1
SMILES,lowest phenotypically active concentration (A549-ACTB-RAB5A [1]) [µM],lowest phenotypically active concentration (A549-CANX-COX4 [2]) [µM],lowest phenotypically active concentration (A549-GM130-SQSTM1 [3]) [µM],lowest phenotypically active concentration (A549-TP53BP1-CLTA [4]) [µM],lowest phenotypically active concentration (A549-TUBA1B-RELA [5]) [µM],phenotypically active (A549-ACTB-RAB5A [6]),phenotypically active (A549-CANX-COX4 [7]),phenotypically active (A549-GM130-SQSTM1 [8]),phenotypically active (A549-TP53BP1-CLTA [9]),phenotypically active (A549-TUBA1B-RELA [10]),phenotypically active (HepG2-ACTB-RAB5A),phenotypically active (HepG2-CANX-COX4),phenotypically active (HepG2-GM130-SQSTM1),phenotypically active (HepG2-TP53BP1-CLTA),phenotypically active (HepG2-TUBA1B-RELA),phenotypically active (WPMY1-ACTB-RAB5A),phenotypically active (WPMY1-CANX-COX4),phenotypically active (WPMY1-GM130-SQSTM1),phenotypically active (WPMY1-TP53BP1-CLTA),phenotypically active (WPMY1-TUBA1B-RELA)
CN(C)CCCNc1c2c(=O)n(C)c(=O)nc-2n(C)c2ccccc12,9,9,9,9,9,1 (active),1 (active),1 (active),1 (active),1 (active),1 (active),1 (active),1 (active),1 (active),1 (active),1 (active),1 (active),1 (active),1 (active),1 (active)
COc1cc([C@@H]2c3cc4c(cc3[C@@H](O[C@@H]3O[C@@H]5CO[C@@H](c6cccs6)O[C@H]5[C@H](O)[C@H]3O)[C@H]3COC(=O)[C@H]23)OCO4)cc(OC)c1O [teniposide],≤ 0.3,≤ 0.3,≤ 0.3,≤ 0.3,≤ 0.3,1 (active),1 (active),1 (active),1 (active),1 (active),1 (active),1 (active),1 (active),1 (active),1 (active),1 (active),1 (active),1 (active),1 (active),1 (active)
COc1cccc(-c2cc(F)ccc2[C@H]2Cc3nc(N)nc(C)c3C(=O)N2)n1,≤ 0.3,≤ 0.3,≤ 0.3,≤ 0.3,≤ 0.3,1 (active),1 (active),1 (active),1 (active),1 (active),1 (active),1 (active),1 (active),1 (active),1 (active),1 (active),1 (active),1 (active),1 (active),1 (active)
C=CC(=O)Nc1cccc(Nc2nc(Nc3ccc(OCCOC)cc3)ncc2F)c1,3,3,9,3,9,1 (active),1 (active),1 (active),1 (active),1 (active),1 (active),1 (active),1 (active),1 (active),1 (active),1 (active),1 (active),1 (active),1 (active),1 (active)
CCCCc1oc2ccccc2c1C(=O)c1cc(I)c(OCCN(CC)CC)c(I)c1 [amiodarone],3,9,9,9,3,1 (active),1 (active),1 (active),1 (active),1 (active),1 (active),1 (active),1 (active),1 (active),1 (active),1 (active),1 (active),1 (active),1 (active),1 (active)
COc1ccc(C[C@H](N)C(=O)N[C@H]2[C@@H](O)[C@H](n3cnc4c(N(C)C)ncnc43)O[C@@H]2CO)cc1 [Puromycin dihydrochloride],≤ 0.3,1,1,1,1,1 (active),1 (active),1 (active),1 (active),1 (active),1 (active),1 (active),1 (active),1 (active),1 (active),1 (active),1 (active),1 (active),1 (active),1 (active)
CC(C)(N)c1cc(C(=O)N[C@@H]2CCc3ccc(OC4=C5CCC(=O)N=C5NC=C4)cc3C2)cc(C(F)(F)F)c1 [ML 786 dihydrochloride],1,1,1,3,1,1 (active),1 (active),1 (active),1 (active),1 (active),1 (active),1 (active),1 (active),1 (active),1 (active),1 (active),1 (active),1 (active),1 (active),1 (active)
Cc1cc(C)cc(C(=O)NOCCCCCC(=O)NO)c1,≤ 0.3,≤ 0.3,≤ 0.3,1,≤ 0.3,1 (active),1 (active),1 (active),1 (active),1 (active),1 (active),1 (active),1 (active),1 (active),1 (active),1 (active),1 (active),1 (active),1 (active),1 (active)
C=C1CN(Cc2ccc(C(=O)Nc3ccccc3N)cc2)C(=O)c2ccccc21,≤ 0.3,≤ 0.3,≤ 0.3,≤ 0.3,1,1 (active),1 (active),1 (active),1 (active),1 (active),1 (active),1 (active),1 (active),1 (active),1 (active),1 (active),1 (active),1 (active),1 (active),1 (active)
COc1cc2c(Nc3ccc(Br)cc3F)ncnc2cc1OCC1CCN(C)CC1 [vandetanib],1,3,1,3,1,1 (active),1 (active),1 (active),1 (active),1 (active),1 (active),1 (active),1 (active),1 (active),1 (active),1 (active),1 (active),1 (active),1 (active),1 (active)
CCc1cc(-c2n[nH]c(C)c2-c2ccc3c(c2)OCCO3)c(O)cc1O,3,3,3,3,3,1 (active),1 (active),1 (active),1 (active),1 (active),1 (active),1 (active),1 (active),1 (active),1 (active),1 (active),1 (active),1 (active),1 (active),1 (active)
Oc1cccc(-c2nc(N3CCOCC3)c3oc4ncccc4c3n2)c1 [PI 103 hydrochloride],≤ 0.3,≤ 0.3,≤ 0.3,≤ 0.3,≤ 0.3,1 (active),1 (active),1 (active),1 (active),1 (active),1 (active),1 (active),1 (active),1 (active),1 (active),1 (active),1 (active),1 (active),1 (active),1 (active)
C[C@@H]1CN(CC(=O)Nc2ccc3c(c2)Cc2cccc(-c4cc(=O)cc(N5CCOCC5)o4)c2S3)C[C@H](C)O1,3,9,3,9,9,1 (active),1 (active),1 (active),1 (active),1 (active),1 (active),1 (active),1 (active),1 (active),1 (active),1 (active),1 (active),1 (active),1 (active),1 (active)
O=C(O)c1ccc(Nc2ncc3c(n2)-c2ccc(Cl)cc2C(c2c(F)cccc2F)=NC3)cc1,≤ 0.3,≤ 0.3,≤ 0.3,≤ 0.3,≤ 0.3,1 (active),1 (active),1 (active),1 (active),1 (active),1 (active),1 (active),1 (active),1 (active),1 (active),1 (active),1 (active),1 (active),1 (active),1 (active)
Cn1cc(-c2[nH]c3cc(NC(=O)[C@H](N)C4CCCCC4)cc4c3c2C=NNC4=O)cn1,9,9,9,3,9,1 (active),1 (active),1 (active),1 (active),1 (active),1 (active),1 (active),1 (active),1 (active),1 (active),1 (active),1 (active),1 (active),1 (active),1 (active)
CC(C)c1cc(-c2n[nH]c(=O)n2-c2ccc3c(ccn3C)c2)c(O)cc1O [ganetespib],≤ 0.3,≤ 0.3,≤ 0.3,≤ 0.3,≤ 0.3,1 (active),1 (active),1 (active),1 (active),1 (active),1 (active),1 (active),1 (active),1 (active),1 (active),1 (active),1 (active),1 (active),1 (active),1 (active)
COc1ccc(S(=O)(=O)N(C(C)=O)c2ccccc2/C=C/c2cc[n+]([O-])cc2)cc1,1,3,≤ 0.3,3,≤ 0.3,1 (active),1 (active),1 (active),1 (active),1 (active),1 (active),1 (active),1 (active),1 (active),1 (active),1 (active),1 (active),1 (active),1 (active),1 (active)
Nc1nccc2c1ncn2[C@@H]1C=C(CO)[C@@H](O)[C@H]1O [3-Deazaneplanocin A hydrochloride],≤ 0.3,1,3,≤ 0.3,3,1 (active),1 (active),1 (active),1 (active),1 (active),1 (active),1 (active),1 (active),1 (active),1 (active),1 (active),1 (active),1 (active),1 (active),1 (active)
COc1c(C)cnc(Cn2cnc3c(Cl)nc(N)nc32)c1C,≤ 0.3,≤ 0.3,≤ 0.3,≤ 0.3,≤ 0.3,1 (active),1 (active),1 (active),1 (active),1 (active),1 (active),1 (active),1 (active),1 (active),1 (active),1 (active),1 (active),1 (active),1 (active),1 (active)
CN1CCC(=C2c3ccccc3CC(=O)c3sccc32)CC1 [ketotifen],9,9,9,9,9,1 (active),1 (active),1 (active),1 (active),1 (active),1 (active),1 (active),1 (active),1 (active),1 (active),1 (active),1 (active),1 (active),1 (active),1 (active)
CCCCCCCCCCCCCCCC[n+]1ccn(Cc2ccccc2)c1C,1,≤ 0.3,≤ 0.3,1,1,1 (active),1 (active),1 (active),1 (active),1 (active),1 (active),1 (active),1 (active),1 (active),1 (active),1 (active),1 (active),1 (active),1 (active),1 (active)
COc1cc(/C=C/c2ccc(OC)cc2OC)cc(OC)c1,3,1,3,1,3,1 (active),1 (active),1 (active),1 (active),1 (active),1 (active),1 (active),1 (active),1 (active),1 (active),1 (active),1 (active),1 (active),1 (active),1 (active)

# From the supplement of paper PMC7411054
